Assay [1] relates to E18 rat cortical neuron-glia co-culture. Briefly: fiber score / MBP score (myelination specific beyond OL differentiation) (ratio); higher = more myelination-specific MBP alignment. To be noted: treatment time: 8 days (DIV5-DIV13). The essentials: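 Fiber score divided by MBP score is the read-out; fiber score is continuous MBP fiber length per Olig2+ nucleus, and MBP score is thresholded MBP area × intensity per Olig2+ nucleus. Primary E18 rat cortical co-cultures were dissociated with papain and seeded at 20,000 cells/well on poly-d-lysine/laminin 96-well plates. Library compounds at 1 or 5 µM were given in myelination medium from DIV5 to DIV13, after which cells were fixed in 4 % paraformaldehyde, immunostained for MBP and Olig2 with DAPI, and imaged in four 10X fields per well in duplicate wells.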

Assay [2] has the same test system. Briefly: myelination (MBP fiber length per Olig2+ nucleus), % of 1 µM DAPT response (DMSO = 0) (% of DAPT); higher = more myelination, active = 50 or more. To be noted: treatment time: 8 days (DIV5-DIV13). In short, it runs like this:
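Four 10X fields in each of duplicate wells were analysed after cultures were fixed in 4 % paraformaldehyde and immunostained for MBP and Olig2, with DAPI as the nuclear counterstain. The cultures were papain-dissociated primary E18 rat cortical co-cultures at 20,000 cells/well on poly-d-lysine/laminin 96-well plates, dosed with library compounds at 1 or 5 µM in myelination medium from DIV5 to DIV13. The myelination readout was continuous straight MBP fiber length per Olig2+ nucleus, with 0.1 % DMSO set to 0 and a 1 µM positive control set to 100.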

`O=C(O[C@@H]1Cc2c(O)cc(O)cc2O[C@@H]1c1cc(O)c(O)c(O)c1)c1cc(O)c(O)c(O)c1` [Epigallocatechin gallate]: the “fiber score / MBP score” value was determined as 0.732 in assay [1] (1 µM) and 1.01 in assay [1] (5 µM). In addition, the myelination in assay [2] (1 µM) was -23.8 (inactive); in assay [2] (5 µM) it was -10.9 (inactive).
For `C[C@]12CCC(=O)C=C1CC[C@@H]1[C@@H]2C(=O)C[C@@]2(C)[C@H]1CC[C@]2(O)C(=O)CO` [Cortisone], in that order: 0.752, 0.764, -12.4 (inactive) and -10.5 (inactive).
`Nc1ccn([C@H]2CC[C@@H](CO)O2)c(=O)n1` [Zalcitabine]: the “fiber score / MBP score” value in assay [1] (1 µM) came out at 0.888; in assay [1] (5 µM), 0.902. For the same compound, the results for the myelination in assay [2] (1 µM) and in assay [2] (5 µM) were 3.9 (inactive) and -7.3 (inactive), respectively.
Turning to `CNCCCN1c2ccccc2CCc2ccccc21` [Desipramine], the entries for the “fiber score / MBP score” value in assay [1] (1 µM) and in assay [1] (5 µM) were 0.74 and 0.549, respectively. For the same compound, the myelination in assay [2] (1 µM) was -14.9 (inactive); in assay [2] (5 µM) it was -13.3 (inactive).
For `CCN(CC)CCOC(=O)C1(C2CCCCC2)CCCCC1` [Dicyclomine], in that order: 0.616, 0.288, -14.3 (inactive) and -24.6 (inactive).
Taken in the same sequence, the figures for `COCC1=C(C(=O)OC(C)OC(=O)OC(C)C)N2C(=O)[C@@H](NC(=O)/C(=N\OC)c3csc(N)n3)[C@H]2SC1` (some centres not stated) [Cefpodoxime proxetil] were 0.721, 0.866, -20.2 (inactive) and -4.97 (inactive).
On to `CC(C)[C@H](N)C(=O)OCCOCn1cnc2c(=O)nc(N)[nH]c21` [Valaciclovir], for which the “fiber score / MBP score” value was 0.731 in assay [1] (1 µM) and 0.774 in assay [1] (5 µM). Also, the myelination in assay [2] (1 µM) was -21.7 (inactive); in assay [2] (5 µM) it was -19 (inactive).
For the compound `Nc1ccc2cn[nH]c2c1` [6-Aminoindazole], the entries for the “fiber score / MBP score” value in assay [1] (1 µM) and in assay [1] (5 µM) were 0.529 and 0.815, respectively. Further, the results for the myelination in assay [2] (1 µM) and in assay [2] (5 µM) were -12.7 (inactive) and -11.1 (inactive), respectively.
Taken in the same sequence, the figures for `CC(=O)O[C@@]12CO[C@@H]1C[C@H](O)[C@@]1(C)C(=O)[C@H](O)C3=C(C)[C@@H](OC(=O)[C@H](O)[C@@H](NC(=O)OC(C)(C)C)c4ccccc4)C[C@@](O)([C@@H](OC(=O)c4ccccc4)[C@H]21)C3(C)C` [Docetaxel] were 1.59, 1.62, 263 (active) and 257 (active).
Take `COc1cc2nc(N3CCN(C(=O)C4COc5ccccc5O4)CC3)nc(N)c2cc1OC` (configuration not stated) [Doxazosin]: the “fiber score / MBP score” value turned out to be 0.727 in assay [1] (1 µM) and 0.531 in assay [1] (5 µM). In addition, the myelination in assay [2] (1 µM) was -45.2 (inactive); in assay [2] (5 µM), -54.3 (inactive).
As for `CC(N)C12CC3CC(CC(C3)C1)C2` (configuration not stated) [Rimantadine], the “fiber score / MBP score” value in assay [1] (1 µM) was 0.962; in assay [1] (5 µM), 0.737. In addition, the myelination in assay [2] (1 µM) was 28.7 (inactive); in assay [2] (5 µM), 62.2.
For `CC(C)(C(=O)c1cccnc1)c1cccnc1` [Metyrapone], in that order: 0.588, 0.894, -19.7 (inactive) and -9.03 (inactive).
On to `NC[C@H]1CC[C@H](C(=O)Oc2ccc(CCC(=O)O)cc2)CC1` [Cetraxate], for which the “fiber score / MBP score” value came to 1.07 in assay [1] (1 µM) and 0.791 in assay [1] (5 µM). Besides, the myelination is 4.64 (inactive) in assay [2] (1 µM) and -18.2 (inactive) in assay [2] (5 µM).
With `COc1cc(C)c(Cc2cnc(N)nc2N)cc1OC` [Ormetoprim], the “fiber score / MBP score” value came out at 0.746 in assay [1] (1 µM) and 0.726 in assay [1] (5 µM). Also, the myelination in assay [2] (1 µM) was -31.5 (inactive); in assay [2] (5 µM), -40 (inactive).
Taken in the same sequence, the figures for `CCCC(=O)Nc1ccc(OCC(O)CNC(C)C)c(C(C)=O)c1` (configuration not stated) [Acebutolol] were 0.757, 0.796, -40.3 (inactive) and -32.5 (inactive).
As for `CCN(CC)CCOC(=O)c1ccc(N)cc1` [Procaine], the “fiber score / MBP score” value in assay [1] (1 µM) was 1.09; in assay [1] (5 µM), 1.47. Also, the myelination in assay [2] (1 µM) was 6.68 (inactive); in assay [2] (5 µM) it was 23.1 (inactive).
Regarding `C[C@H]1c2cccc(O)c2C(=O)C2=C(O)[C@]3(O)C(=O)C(C(N)=O)=C(O)[C@@H](N(C)C)[C@@H]3[C@@H](O)[C@@H]21` [Doxycycline], the “fiber score / MBP score” value in assay [1] (1 µM) amounted to 0.798; in assay [1] (5 µM), 0.815. The myelination in assay [2] (1 µM) is -18.2 (inactive); in assay [2] (5 µM) it was -0.977 (inactive).
Take `CC[C@@H](CO)NCCN[C@@H](CC)CO` [Ethambutol]: the “fiber score / MBP score” value in assay [1] (1 µM) was found to be 0.781; in assay [1] (5 µM), 0.753. Further, the myelination in assay [2] (1 µM) was -5.28 (inactive); in assay [2] (5 µM), -6.9 (inactive).
As for `NC(=O)c1ncn([C@@H]2O[C@H](CO)[C@@H](O)[C@H]2O)n1` [Ribavirin], the figures for the “fiber score / MBP score” value in assay [1] (1 µM) and in assay [1] (5 µM) were 1.17 and 1.03, respectively. For the same compound, the myelination in assay [2] (1 µM) is 3.44 (inactive); in assay [2] (5 µM), 4.23 (inactive).
With `NCCc1ccc(O)c(O)c1` [Dopamine], the figures for the “fiber score / MBP score” value in assay [1] (1 µM) and in assay [1] (5 µM) were 1.28 and 1.06, respectively. The myelination is 5.4 (inactive) in assay [2] (1 µM) and 0.308 (inactive) in assay [2] (5 µM).
For `O=C(CCCN1CCC(O)(c2ccc(Cl)cc2)CC1)c1ccc(F)cc1` [Haloperidol], in that order: 0.526, 0.498, -18 (inactive) and -13.9 (inactive).
With `COc1ccc2[nH]c([S@@+]([O-])Cc3ncc(C)c(OC)c3C)nc2c1` [Esomeprazole], the results for the “fiber score / MBP score” value in assay [1] (1 µM) and in assay [1] (5 µM) were 0.799 and 0.979, respectively. Further, the myelination in assay [2] (1 µM) is -10.5 (inactive); in assay [2] (5 µM) it was 4.81 (inactive).
As to `C[C@@H](c1ncncc1F)[C@](O)(Cn1cncn1)c1ccc(F)cc1F` [Voriconazole], the “fiber score / MBP score” value in assay [1] (1 µM) stood at 0.693; in assay [1] (5 µM), 0.824. The myelination was -40.5 (inactive) in assay [2] (1 µM) and -29.3 (inactive) in assay [2] (5 µM).

Source of the values: the supplement of paper PMC4840960.
